Measured values published in PubChem BioAssay AID504408 (Broad Institute, 2011).
Screen size: about 300,000 compounds; about 5,200 (1.7%) were called active.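 The calls were made as follows: active = mean replicate activation of at least 50% with a set share of replicates each reaching 50%; inconclusive = only one of those two conditions met; inactive = mean below 50% and too few replicates reaching it.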 The entries come from a sample that favours actives as a whole.

Assay: HSF-1 response element luciferase induction – NIH3T3-HGL cells, MG132 stress, luminescence, single point, primary screen (AID 504408);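 also: 0% = median of the neutral control wells and 100% = twice that signal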
Details: NIH3T3-HGL HSF-1 luciferase reporter, MG132, 8 h; at 9 µM; stronger effect = higher value; 100% = twice DMSO control signal

Compound | activation
Cc1cc(=O)[nH]c(SCC(=O)N2c3ccccc3CC2C)n1 (configuration not stated) | -7.41% (inactive)
Cc1cc(C)c(S(=O)(=O)n2cc(C(C)C(N)C(=O)O)c3ccccc32)c(C)c1 (configuration not stated) | 0.109% (inactive)
Cc1cc(C)cc(NC(=O)C2CCN(c3nc(C)cc(C)n3)CC2)c1 | 11% (inactive)
CC1Cc2ccccc2N1C(=O)CSc1nc2ccccc2o1 (configuration not stated) | 67.8% (active)
Cn1c(CCN2CCCC2)nc2cc(NS(=O)(=O)c3ccccc3)ccc21 | -1.14% (inactive)
Cc1onc(-c2ccccc2Cl)c1C(=O)OCc1nnc(-c2ccccc2)o1 | 23.4% (inactive)
COc1cccc(C2Nc3cccc4cccc(c34)N2)c1 | 1.58% (inactive)
CCCNC(=O)c1ccc(Cl)c(Cl)c1 | 8.76% (inactive)
CCOC(=O)/C(C#N)=C/c1ccc(N2CCN(Cc3ccccc3)CC2)cc1 | -3.55% (inactive)
COc1ccc(/C=N/Nc2ccccc2C(=O)O)cc1 | 12.9% (inactive)
CC1(C)CCSC(/C=C/c2ccccc2)=N1 | 172% (active)
Nc1scc(-c2ccncc2)c1Cl | 11.5% (inactive)
Cc1nnnn1/C(=C\c1ccccc1)C(=O)OCC(=O)N1CC2(C)CC1CC(C)(C)C2 (configuration not stated) | 82.4% (active)
CCn1c(COc2ccc(OC)cc2)nnc1SCC(=O)Nc1cc(OC)ccc1OC | 19.9% (inactive)
Cc1ccccc1Nc1nnc(C)c(=O)[nH]1 | 54.6% (active)
O=C1CCCN2N=C(SCC(=O)Nc3ccc(Br)cc3)SC2=N1 | 112% (active)
Cc1ccccc1Nc1nc(N)nc(CSc2nnc3ccccn23)n1 | -3.03% (inactive)
Cc1ccc(NC(=O)CSCC(=O)Nc2sccc2C#N)cc1 | -2.79% (inactive)
O=[N+]([O-])c1ccccc1/C=C/CN1CCCC(CO)C1 (configuration not stated) | -4.33% (inactive)
COc1ccc2c(c1OC)C(=O)OC2Nc1nc(-c2ccccc2)cs1 (configuration not stated) | 139% (active)
CCc1ccc(CNC(=O)CCc2nc(-c3cccs3)no2)cc1 | 3.43% (inactive)
O=C(/C=C/c1ccc2c(c1)OCO2)NCc1cn2cc(Cl)ccc2n1 | 1.53% (inactive)
O=C(CNC(=O)C12CC3CC(CC(C3)C1)C2)OCC(=O)N1CCCCC1 | 10.8% (inactive)
NC(=S)N/N=C/c1ccc([N+](=O)[O-])cc1 | 19.9% (inactive)
O=C(NNc1ncnc2c1cnn2-c1ccccc1)c1ccco1 | 13.2% (inactive)
CCCOC(=O)Cc1c(O)c2ccccc2[nH]c1=O | -21.7% (inactive)

Compound | activation
CC1CCN(C(=O)COC(=O)c2cc(S(=O)(=O)N3CCOCC3)ccc2Cl)CC1 | -3.43% (inactive)
O=C(NC1CCCCC1)c1cc(C2CC2)on1 | 24.7% (inactive)
O=C1NC(c2cccc(Cl)c2)Nc2ccccc21 (configuration not stated) | 19.4% (inactive)
N#C/C(=C(/O)COC(=O)COc1ccc(Cl)cc1)c1nc2ccccc2[nH]1 | 25.2% (inactive)
COC(=O)c1c(NC(=O)CN(c2ccc(C)c(C)c2)S(C)(=O)=O)sc2c1CCCC2 | 31.3% (inactive)
COc1ccc(S(=O)(=O)N2CCCCC2)cc1NC(=O)COc1ccccc1 | 4.76% (inactive)
Cc1[nH]c(=O)c(C(=O)/C=C/c2ccccc2)c2c1CCCC2 | 71% (active)
CCCCOC(=O)CCCc1ccc([N+](=O)[O-])cc1[N+](=O)[O-] | 65% (active)
Nc1nonc1-n1nnc(C(=O)N/N=C/c2ccccc2O)c1CN1CCCC1 | 12.4% (inactive)
O=C(NNC(=O)c1ccc(Cl)cc1Cl)c1cccs1 | 25.3% (inactive)
COc1ccc(CNC(=O)CNC(=O)c2sc3ccccc3c2Cl)cc1OC | 5.99% (inactive)
N#Cc1ccc(-c2ccc(Cl)cc2)nc1Oc1ccc(F)cc1 | 82.1% (active)
NS(=O)(=O)c1ccc(CCNC(=O)CN2C(=O)c3ccccc3S2(=O)=O)cc1 | -4.15% (inactive)
COc1ccc(-n2nnnc2CNC(=O)c2ccc3ccccc3c2)cc1 | 3.44% (inactive)
CCN(CC(=O)Nc1c(F)cccc1F)C(=O)CN1c2cccc3cccc(c23)S1(=O)=O | -9.4% (inactive)
Cc1ccc(NNC(=O)c2cccs2)cc1Cl | 69.2% (active)
CCc1ccc(NC(=O)c2ccc(Cn3cc([N+](=O)[O-])cn3)cc2)cc1 | -1.45% (inactive)
CC(C)c1ccc(S(=O)(=O)N2CCN(C(=O)CN3C(=O)NC(C)(c4ccccc4)C3=O)CC2)cc1 (configuration not stated) | -9.21% (inactive)
COc1ccc(/C=C(\C#N)C(=O)OCC(=O)N(C)C2CCS(=O)(=O)C2)cc1 (configuration not stated) | -4.8% (inactive)
COc1ccc(CCc2nc(-c3cccs3)no2)cc1 | 65% (active)
O=C(O)CN1CCN(C(c2ccccc2)c2ccccc2)CC1 | -26.6% (inactive)
CCN(CC)CCn1c2c(c(SCC(=O)Nc3ccc(C(C)C)cc3)nc1=O)CCC2 | 8.29% (inactive)
CC1(c2ccc(Cl)cc2Cl)NC(=O)N(CC(=O)Nc2cccnc2Cl)C1=O (configuration not stated) | -7.46% (inactive)
Cc1onc(-c2ccccc2Cl)c1C(=O)N(Cc1ccc(N(C)C)cc1)C(C)C | 8.27% (inactive)
CN(CC(=O)Nc1cccc(F)c1)C(=O)C1CSC2(C)CCC(=O)N12 (configuration not stated) | 1.13% (inactive)
CN(Cc1ccccc1F)C(=O)C(Cc1ccccc1)NC(=O)c1ccccc1 (configuration not stated) | -0.838% (inactive)
